# Compound activity deposited in PubChem BioAssay by National Center for Advancing Translational Sciences (NCATS).
# TDP1 cell CPT = growth inhibition of DT40 Tdp1-/-;hTDP1 cells with camptothecin (screen for TDP1 inhibitors); chicken DT40 Tdp1-/-;hTDP1 cells + 20 nM CPT, ATP luminescence, 48 h; Potency, µM (highest dose often 46.2 µM), inactives show top-dose activity change, negative = growth inhibition, most hits filed as inhibitors; 420,000 tested, 12% active; AID 686979; also: potency is read from the fitted curve at half-maximal effect; nearly all actives have a fitted effect of over 55% in size
#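 Chicken DT40 Tdp1-/- cells stably complemented with human TDP1 were seeded at 400 cells/well in medium containing 20 nM camptothecin, exposed to pin-transferred compounds, and grown at 37 °C for at least 48 hr. Viability was read as ATP luminescence.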
# HT1080 IDH1KD tx = toxicity to HT-1080 IDH1 knockdown cells (counter line). HT-1080 IDH1 knockdown viability, ATP luminescence, 48 h. Potency, µM (highest dose often 46.1 µM), without a hit: at the highest dose activity, negative = toxicity, hits mostly cytotoxic. 360,000 tested, 2% active. AID 686971;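 also: potency is read from the fitted curve at half-maximal effect; 0% = DMSO wells and -100% = cell-free medium wells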
#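 IDH1KD HT-1080 cells, 750/well, RPMI + 5% FBS; compound pinned after 2 h settling; 48 h, 37 °C; CellTiter-Glo luminescence; % activity normalised to DMSO and no-cell wells; curves fitted, classed by r2 and efficacy.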
# HT1080NT lethal = kills 2HG-producing HT-1080-NT fibrosarcoma cells | HT-1080-NT fibrosarcoma viability, CellTiter-Glo ATP luminescence, 48 h | Potency, µM (titrated, usually from 46.1 µM), without a hit: at the highest dose activity, negative = less viability, usual class: cytotoxic | 360,000 tested, 1.6% active;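 also: NT is the 2HG producing partner of a matched IDH1 knockdown line; potency is read from the fitted curve at half-maximal effect; 0% = DMSO-treated cells and -100% = media-only wells without cells; nearly all actives have a fitted effect of over 55% in size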
#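 Luminescent CellTiter-Glo readout after 48 hours of compound exposure at 37 degrees C defined viability of HT-1080-NT cells. Activity was normalized to DMSO wells and cell-free media wells; concentration-response curves were fitted and assigned curve classes.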
# IL1B secr inh = blocks inflammasome-driven IL-1 beta release; AID 743279; 360,000 tested, 4.7% active; THP-1 LPS/ATP IL-1B secretion, AlphaLISA, 16 h; active compounds read low; activity change, % at 57.5 µM; in the data active = activity change below about -50%; inconclusive = mostly about -30% to -49%
#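 THP-1 cells pretreated 1 hr with compounds (up to 57.5 uM final), then stimulated with LPS (250 ng/mL final) plus ATP (1.25 mM final); secreted IL-1B measured by AlphaLISA after 16 hr, decreased signal indicating inhibition.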
# DT40 TDP1 no CPT = qHTS for Inhibitors of human tyrosyl-DNA phosphodiesterase 1 (TDP1): qHTS in cells in absence of CPT. DT40 Tdp1-/- hTDP1 cells, no CPT, ATP luminescence, 48 h. Potency, µM (series often up to 46.2 µM), without a hit: at the highest dose activity change, negative = growth inhibition, usual class: inhibitors. 420,000 tested, 15% active; also: potency is read from the fitted curve at half-maximal effect; nearly all actives have a fitted effect of over 55% in size
#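 Growth of hTDP1-complemented DT40 Tdp1-knockout cells is measured by ATP luminescence after at least 48 hr compound exposure at 37 °C, with DMSO substituting for the 20 nM CPT used in the parallel screen.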
# uPA generation = blocks generation of uPA at the cell surface | cell surface uPA generation assay, qHTS | AID 540303 | Potency, µM (titrated, usually from 38.3 µM), without a hit: at the top dose activity change, negative = inhibition, usual class: inhibitors | 330,000 tested, 0.31% active; active = well fitted inhibition curve with a large enough effect; inconclusive = small, poorly fitted or top-dose-only effect; inactive = no such curve, though single readings can be large or run the other way; tested in mouse RAW 264.7 cells; also: potency is read from the fitted curve at half-maximal effect; nearly all actives have a fitted effect of over 55% in size
# * = called active by the depositor; ? = inconclusive; . = no result given. Rows were chosen to be rich in hits. Some 19% of all compounds tested hit in one or more screens of this group. Unless noted, calls follow the shape of the dose curve; as a rule, active = well fitted curve in the direction sought with a large enough effect; inconclusive = small, poorly fitted or top-dose-only effect, or another doubt; inactive = no such curve, though single readings can be large; an effect the other way counts as inactive or inconclusive. Unless noted, % is scaled to controls: 0 for no effect and ±100 for the full control effect.
SMILES,TDP1 cell CPT,HT1080 IDH1KD tx,HT1080NT lethal,IL1B secr inh,DT40 TDP1 no CPT,uPA generation
CN1CCN(CCCNC(=O)c2cnn(-c3ccccc3)c2C2CCN(C(=O)OC(C)(C)C)CC2)CC1,-13.4%,.,.,.,-5.0%,.
CCCCc1ccc2nc(NC(=O)OC)[nH]c2c1,0.0718µM*,.,.,.,0.057µM*,.
CN(Cc1ccc(F)cc1)C(=O)c1cccc(OCc2ccccc2)c1,?,-7.7%,-13.1%,-54.0*,?,.
CCOc1ccccc1NC(=O)CC(O)(C(F)(F)F)C(F)(F)F,-19.7%,1.6%,18.4%,7.3,-6.2%,6.6%
O=C(Nc1ccc2oc(-c3cccc(Cl)c3Cl)nc2c1)c1cccc(Br)c1,13µM*,.,.,.,?,.
Cc1cn(C2CCCO2)c(=O)nc1N (centres undefined),?,25.7%,16.8%,0.0,-19.2%,3.5%
O=C(Cn1cnc2ccccc21)N/N=C/C(Br)=C/c1ccccc1,6.51µM*,?,?,?,23.1µM*,-3.4%
COc1ccc(N2CC(C(=O)N(CC(C)C)c3c(N)n(Cc4ccccc4)c(=O)[nH]c3=O)CC2=O)c(OC)c1 (centres undefined),-5.2%,5.4%,4.5%,14.4,-15.8%,-1.9%
CC(C)N(Cc1ccccc1)C(=O)COC(=O)/C=C/c1cnc2ccccc2n1,6.0%,-0.6%,-6.8%,-201.4*,-26.1%,0.8%
O=C(Cn1c(=O)oc2ccccc21)N(Cc1ccccc1)C1CCS(=O)(=O)C1 (centres undefined),23.1µM*,10.6%,4.7%,-4.6,?,0.7%
FC(F)(F)c1cccc(Nc2nc(N3CCOCC3)nc(N3CCOCC3)n2)c1,13µM*,2.0%,4.3%,-6.3,?,22.9%
COc1ccc(CN2COc3ccc4c(-c5ccc(OC)cc5)cc(=O)oc4c3C2)cc1,9.2µM*,.,.,.,20.6µM*,.
Cc1ccc(NC(=O)Nc2nnc(N3CCCCC3)s2)c(C)c1,6.1%,.,.,.,-17.6%,.
CCOc1ccc(-n2c(SCC(=O)N3CCCCCC3)nc3c([nH]c4ccccc43)c2=O)cc1,20.6µM*,.,.,.,23.1µM*,.
O=C(CSC1=NNC(c2ccccn2)S1)Nc1cccc(Cl)c1 (centres undefined),1.84µM*,?,?,147.2,1.84µM*,1.1%
Cc1ccc(-c2nn(C)c(=O)c3ccccc23)cc1S(=O)(=O)N1CCOCC1,11.2µM*,-1.2%,1.9%,18.5,?,.
CCN(CC)CCCN(Cc1cc2ccc(C)c(C)c2[nH]c1=O)C(=O)NC1CCCCC1,?,-109.7%,-89.9%,-51.6*,?,.
COc1ccc(CNc2oc(/C=C/c3cccc(OC)c3)nc2C#N)cc1,23.1µM*,.,.,.,23.1µM*,.
O=c1[nH]nc(-c2ccc([N+](=O)[O-])o2)c(=O)[nH]1,0.9%,-5.9%,3.9%,13.2,-7.8%,3.9%
Cc1cc(C(=O)Nc2ccc(Br)cc2F)n(-c2ccccc2)n1,?,1.1%,1.9%,?,-11.6%,0.4%
CCc1noc(C)c1C(=O)OC(C)C(=O)Nc1cc([N+](=O)[O-])ccc1OC (centres undefined),-29.8%,-3.7%,-11.8%,9.8,?,-2.4%
CC(=O)Nc1ccc2c(c1)-c1ccc(F)cc1C2,?,-2.0%,0.4%,15.4,?,-6.0%
CC(C)(C)Cc1c(-c2ccc(C#N)cc2)nc2c(Cl)cc(C(F)(F)F)cn12,18.4µM*,?,?,31.1,?,.
CN(Cc1ccccc1)c1c([N+](=O)[O-])c(=O)n(C)c2ccccc12,?,-4.6%,3.1%,34.8,14.6µM*,-10.8%
CC(NCCCOc1cccc2ccccc12)c1ccccc1 (centres undefined),?,?,?,-73.8*,18.4µM*,-20.9%
